In PubChem BioAssay one finds composite z-score data, which are given here for 36 molecules.

Each structure is given as a SMILES string.

The experiment has as its system Sonic hedgehog protein (Shh). Kind of experiment: Sonic hedgehog microarray binding compounds – biochemical, small-molecule microarray, 635/667 nm fluorescence, primary screen (AID 1151).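 Note: Shh protein binding to compounds spotted on small-molecule microarray slides; score combines spot fluorescence intensity with signal-to-noise across triplicate slides.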 The settings on record: 635 nm fluorescence, higher = more signal.
In turn, `COc1ccc([Si](C)(C)[C@@H]2[C@@H](CCO)O[C@]3(C(=O)N(Cc4ccc(NC(C)=O)cc4)c4ccccc43)[C@H]2C)cc1` registered a composite z-score of 1.35. Then `CCCCC(=C=CC[C@H](O)c1ccccc1OCCO)C[C@H](O)COCc1ccccc1`, with 0.0668; and `COC(=O)[C@H]1COC(c2ccc(OCCCO)cc2)=N1`, with -0.196. Molecule `CC(C)C[C@@H]1NC(=O)[C@H]2C[C@@H](C(=O)NCCCCCCN(C)C)[C@@H](c3cccc(OCCO)c3)N2C1=O` showed a composite z-score of 2.13.

Molecule `O=C1O[C@@H](c2ccccc2)[C@@H](c2ccccc2)N2[C@@H](c3ccccc3OCCO)[C@]3(C(=O)Nc4ccc(C#CCCO)cc43)[C@@H](C(=O)O)[C@H]12` showed a composite z-score of 0.517.

For the molecule `CC(C)NC(=O)[C@@]1(C)c2ccccc2C(=O)N(Cc2cc(F)cc(C(F)(F)F)c2)[C@H]1c1ccc(CO)cc1`, the composite z-score stood at 0.903. Then `O=C1O[C@@H](c2ccccc2)[C@@H](c2ccccc2)N2[C@@H](c3ccc(OCCO)cc3)[C@]3(C(=O)Nc4ccccc43)[C@@H](C(=O)N3CCN(c4ncccn4)CC3)[C@H]12`, with 1.14; and `CCc1cc2c(nc1CC)CCN(CCC(C)=NOC[C@@H](O)[C@H]1O[C@@H]3OC(C)(C)O[C@@H]3[C@H]1O)C2`, with 0.528; and `C=CC[C@@H]1C=C[C@H](ON=C(C)CCN2CCc3nc(CC)c(CC)cc3C2)[C@@H](CO)O1`, with 1.85. Then `CN(C)CCCNC(=O)[C@@H]1c2ccccc2C(=O)N(Cc2cc(F)cc(C(F)(F)F)c2)[C@H]1c1ccc(CO)cc1`, with 0.388; and `O=C1[C@H]2[C@H]3[C@H](O)[C@H](O)CC(=NOC[C@@H](O)COCc4ccco4)[C@H]3CC[C@H]2C(=O)N1c1cccc(Oc2ccccc2)c1`, with -0.621.

Regarding `CS(=O)(=O)CCOC(=O)C1=CC(CCCO)=CC(c2cccs2)N(Cc2cccc(OC(F)(F)F)c2)C=C1C(=O)OCCS(C)(=O)=O` (stereo unspecified), the composite z-score amounted to 0.37. Then `CC(CCC(=O)OC[C@H]1O[C@H](C#Cc2ccccc2)C=C[C@@H]1Oc1ccc(C)cc1)=NO[C@@H](C)c1cn([C@H](CO)Cc2ccccc2)nn1`, with 0.316; and `COc1ccc(O[C@H]2C=C[C@@H](c3ccccc3)O[C@@H]2COC(=O)CCC(C)=NO[C@@H](C)c2cc(-c3c(C)cc(C)cc3C)no2)cc1`, with 0.224.

For the molecule `CC(C)[C@@H](OCc1ccccc1)[C@H](C)C=NO[C@H](C)c1cn([C@H](CO)Cc2ccccc2)nn1`, the composite z-score is 0.29. Then `COc1cccc([C@H]2Oc3ccc(OC)cc3C(=NOC(C)CN3CCCc4nc(C)c(C)cc43)[C@@H]2O)c1` (stereo partly specified), with 0.478; and `O=C1C[C@@H](O)[C@@H](O)[C@@H]2[C@@H]3C(=O)N(C4CCCCC4)C(=O)[C@@H]3CC[C@H]12`, with -0.0419; and `COc1ccc([Si](C)(C)[C@H]2[C@H](CC(=O)N3CCC[C@H]3CO)O[C@@]3(C(=O)N(Cc4cccc(N5C(=O)COc6ccccc65)c4)c4ccccc43)[C@@H]2C)cc1`, with 1.92.

In turn, `CC(C)NC(=O)[C@@]1(c2ccc([N+](=O)[O-])cc2)CC(=O)N(CC23CC4CC(CC(C4)C2)C3)[C@@H]1c1ccc(CO)cc1I` showed a composite z-score of 0.746. With `C=CCOC(=O)[C@H]1[C@@H]2C(=O)O[C@@H](c3ccccc3)[C@@H](c3ccccc3)N2[C@@H](c2ccc(OCCOC(=O)[C@H]3C[C@H]4C(=O)N5CCC[C@H]5C(=O)N4[C@H]3c3cccc(OCCO)c3)cc2)[C@]12C(=O)Nc1ccc(I)cc12`, the composite z-score amounted to 2.08. In turn, `CC(C)CN1CCc2nc(-c3ccccc3)c3c(c2CC1)CO[C@@H](C)C3` had a composite z-score of 1.53.

With `CC(C)OC(=O)C=C1C[C@@H](c2ccc(C#N)cc2)O[C@@H](c2ccc(C#N)cc2)O1`, the composite z-score is 0.292. Turning to `C=CC[C@@H]1C=C[C@H](ON=C[C@@H](OC)[C@H](C)C=CCC(=O)OC)[C@@H](CO)O1`, the composite z-score came to 0.224. `CN1C(=O)C2C(C1=O)C1C=C(CCCO)C2C(c2ccc(CN3CCCC3)cc2)N1C` (stereo unspecified) showed a composite z-score of 0.207. Then `COCC(=C=CC[C@@H](O)c1ccccc1OCCO)CCO`, with 0.156; and `COCCOC(=O)N1C(=O)[C@@]2(c3cc(C#CCNC(N)=O)ccc31)[C@H](c1ccc(O)cc1)N1[C@H](c3ccccc3)[C@H](c3ccccc3)OC(=O)[C@H]1[C@@H]2C(=O)N1CCCCCCC1`, with 1.65.

As to `C=C(/C(=C/C[C@H](OC(=O)c1ccncc1)c1ccc(OCCO)cc1)c1cnc2ccccc2c1)C(C)C`, the composite z-score was 2.16. In the case of `Cc1cc2c(c(=O)o1)[C@H](O)[C@H]1O[C@H]1C2=O`, the composite z-score is 1.5. Then `COC(=O)[C@@H]1CC[C@H](C)[C@@H](c2ccc(C)cc2)N1C(=O)c1ccc(C=NOC[C@@H](O)COCc2ccco2)cc1`, with -0.334; and `CO[C@@H]1COC(=O)[C@H](C)NC(=O)[C@@H](C)COC(=O)CCC[C@H]1C`, with 1.24; and `CC(C)c1ccc(NN2C(C(O)c3ccc4c(c3)OCO4)C=CC3C(=O)N(c4ccccc4)C(=O)C32)cc1` (stereo unspecified), with 0.397. In turn, `CCOC(=O)[C@H](Cc1ccccc1)NC(=O)CCC1CC(OC(=O)NCc2ccc3c(c2)OCO3)CC2(CCCC(COC(=O)NCc3ccccc3)O2)O1` (stereo partly specified) displayed a composite z-score of 0.944.

`CC(C)(C)OC(=O)CC[C@]1(C(=O)NCc2ccccc2)N=C(c2ccc(OCCCO)cc2)O[C@H]1c1ccccc1` displayed a composite z-score of -0.349. For the molecule `Cc1ccc(C2CC=C(C(=O)O)CN2S(=O)(=O)c2ccc(C)cc2)cc1` (stereo unspecified), the composite z-score is -0.065. Then `CC[C@@H](c1ccccc1)n1c(=O)n2n(c1=O)[C@H]1[C@H](O)[C@@H]3O[C@@H]3C(=NOCC=C(C)CCC=C(C)C)[C@H]1CC2`, with 1.88. As for `CC(CCC(=O)OC[C@H]1O[C@H](C#Cc2ccccc2)C=C[C@@H]1Oc1ccc(C)cc1)=NOC[C@@H](O)COCc1ccco1`, the figure is -2.43.
